Source: PubChem BioAssay
SARS PLP yeast – SARS-CoV PLP inhibition in yeast | S. cerevisiae expressing SARS-CoV PLpro, growth rescue | Potency, µM (highest dose often 32.9 µM), for inactives: top-dose activity, positive = growth rescue, usual class: activators | 330,000 tested, 0.19% active | AID 485353; calls by dose curve; further: potency means the concentration at half of the fitted maximal effect; 0% is about no effect; nearly all actives have a fitted effect of over 55% in size
Shiga toxin inh – Shiga toxin inhibition; Vero cells, Shiga toxin protein synthesis inhibition reporter; inhibition, % at 38.7 µM; 290,000 tested, 9.2% active; AID 2315; in the data active means inhibition mostly above about 28%, no sharp cut-off; inactive means mostly below about 43%; further: 0% is about no effect
Cycloheximide cs – counter-screen hit for Shiga toxin inhibitors, cycloheximide; cell reporter, cycloheximide protein synthesis inhibition counterscreen; max response, %; 300,000 tested, 12% active; AID 2314; in the data active means max response mostly above about 13%, no sharp cut-off; inactive means mostly below about 14%; further: read at 38.3 µM for the half of the compounds with a filed dose; 0% is about no effect
Pf growth 48h – inhibits P. falciparum growth in the first generation, 48 h; Potency, µM (titrated, usually from 28.7 µM), inactives show at the highest dose activity change, negative = inhibition, usual class: inhibitors; P. falciparum luciferase growth in erythrocytes, 48 h; 310,000 tested, 5.9% active; AID 504832; further: potency means the concentration at half of the fitted maximal effect; on the % scale 0 is the no-effect control and ±100 the full control effect
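Parasite viability was followed by luminescence of a genomically integrated firefly luciferase. Cultures held 0.1% parasitemia at 2% hematocrit (final), incubated under 5% CO2 at 37 C.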
Pf growth 96h – P. falciparum growth inhibition at 96 hours; P. falciparum luciferase reporter growth, 96 h; Potency, µM (titrated, usually from 28.7 µM), for the others: at the top dose activity change, negative = inhibition, actives largely listed as inhibitors; 320,000 tested, 6.9% active; AID 504834; further: potency means the concentration at half of the fitted maximal effect; on the % scale 0 is the no-effect control and ±100 the full control effect
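96 h incubation, 37 C, 5% CO2, of luciferase-reporter P. falciparum-infected RBCs (2% hematocrit, 0.05% parasitemia final) with test compounds; endpoint luminescence.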
AMA1-RON2 inh – AMA1-RON2 (P. falciparum) interaction inhibition; AlphaScreen AMA1-biotinylated RON2 peptide binding; 360,000 tested, 0.2% active; AID 720542; Potency, µM (titrated, usually from 58.2 µM), for the others: top-dose activity change, negative = inhibition, actives largely listed as inhibitors;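 further: potency means the concentration at half of the fitted maximal effect; 0% = vehicle wells and -100% = peptide control; nearly all actives have a fitted effect of over 45% in size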
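AMA1 (3D7) with his tag at 25 nM final met compounds first, then biotinylated RON2 peptide at 25 nM; detection used donor plus acceptor beads, 10 µg/mL apiece, read by AlphaScreen after 30 min at room temperature.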
* = called active by the depositor; ? = inconclusive; · = no result shown; [ ] = another dose, or the depositor's remark. A selection: hits, their analogues and other compounds. The true share with any hit is near 19%. Unless noted, the call rests on the fitted dose curve; in most records, active means well fitted curve in the direction sought with a large enough effect; inconclusive means small, poorly fitted or top-dose-only effect, or another doubt; inactive means no such curve, though single readings can be large; an effect the other way counts as inactive or inconclusive.

SMILES | SARS PLP yeast | Shiga toxin inh | Cycloheximide cs | Pf growth 48h | Pf growth 96h | AMA1-RON2 inh
O=[N+]([O-])c1cccc(/C=N/NC2=NCCCCC2)c1 | 3.3% | 62.0* | 35.7* | ? | ? | 0.0%
Nc1c2ccccc2nc2ccccc12 | -1.8% | -12.4 | -1.7 | 5.22µM* | 4.65µM* | 35.8%
CC(C)Cc1nc2ccc(N)cc2[nH]1 | -1.6% | 4.6 | 10.7 | ? | 12.9% | -13.1%
CCCCc1nc(NCCNC(=O)c2ccco2)c(C#N)c2c1CSC(C)(C)C2 | -7.7% | 25.9 | 7.7 | 8.28µM* | · | -6.5%
Cc1ccc(S(=O)(=O)Nc2c(C)cc(C)nc2Cl)cc1 | 0.2% | -3.5 | 4.0 | 24.0% | 2.62µM* | 12.3%
CCCOC(=O)c1ccc(NC(=O)Oc2ccccc2)cc1 | 4.7% | 29.4 | 15.8 | 56.1% | 3.3% | -3.5%
Cc1ccc(/C=C2/NC(=O)N(Cc3ccccc3F)C2=O)s1 | -1.7% | 13.3 | 11.7 | 25.0% | ? | 19.0%
CCOC(=O)[C@H]1[C@H]2COc3ccc(C)cc3[C@@H]2N2C(=O)c3cc(F)ccc3NC(=O)[C@@]12C | -1.0% | · | · | ? | ? | -16.9%
Cc1cc(C(=O)Nc2ccccc2)c2ccccc2n1 | 3.1% | -13.6 | -2.8 | 10.6% | 13.1µM* | 0.8%
CCc1cc(=O)oc2c(C)c(OC(C)C(=O)N3CC[C@@]4(O)CCCC[C@H]4C3)ccc12 (stereo partly drawn) | 4.4% | -9.2 | -4.1 | ? | 11.7µM* | 10.8%
CCN(CC)c1ccc(/C=C/c2nc3ccccc3s2)cc1 | -4.4% | 127.2* | 40.4* | 209.3% | 78.0% | ·
Cc1oc2c(CN3CCCC3)c(O)ccc2c(=O)c1-c1ccccc1 | 1.0% | 10.6 | -1.0 | ? | 11.7µM* | -3.5%
O=C(CN1CCN(CC(=O)Nc2ccccc2Cl)CC1)Nc1ccc(F)c(F)c1 | -0.4% | 15.0 | -7.7 | ? | 2.7% | 4.2%
Cc1cc(C(=O)Nc2c(F)cc(F)cc2Br)cs1 | -4.9% | 10.4 | 13.7 | 2.9% | 14.7µM* | 10.3%
O=C(c1cc2cc(Cl)ccc2[nH]1)N1CCC2(CC1)OCCO2 | ? | 30.3* | 28.2* | -26.1% | ? | 12.8%
O=C(O)C1CCN(S(=O)(=O)c2ccc(N3CCC(O)CC3)c([N+](=O)[O-])c2)CC1 | -3.6% | -18.3 | -5.5 | ? | 9.28µM* | 6.8%
CC1CCC(=C(C#N)C(=O)Nc2cccc(Cl)c2)CC1 (stereo not drawn) | 0.5% | 19.3 | 23.9* | ? | 14.7µM* | -0.9%
O=C(/C=C/[C@H]1O[C@@H](n2cnc3c(NC(=O)c4ccccc4)ncnc32)[C@H](O)[C@@H]1O)NCCc1ccc(F)cc1 | · | · | · | · | · | 18.4%
Cc1cn2c(=O)c(C(=O)NCc3ccc4c(c3)OCO4)cnc2s1 | · | · | · | 2.4% | -6.7% | -10.6%
O=C(CSc1nnc(-c2cccnc2)o1)N1CCCCC1 | 3.8% | 31.7 | 4.9 | 40.2% | 3.1% | 15.9%
Cc1ccc(S(=O)(=O)N(CC(=O)Nc2cccc(N(C)S(C)(=O)=O)c2)c2ccc(Cl)c(Cl)c2)cc1 | -2.1% | -2.9 | -2.4 | 13.1µM* | ? | -6.0%
CC(=O)Nc1ccc(NC(=O)CCOc2cc(C)ccc2C)cc1 | 2.2% | -6.2 | 2.7 | -0.8% | 3.7% | -10.5%
CN(c1cccc(NC(=O)CN(c2ccc(C34CC5CC(CC(C5)C3)C4)cc2)S(C)(=O)=O)c1)S(C)(=O)=O | -1.4% | 1.8 | -0.6 | ? | 16.5µM* | -11.6%
O=C(NCc1ccccc1)c1cc[n+](CC(=O)c2cccs2)cc1 | 0.1% | 24.5 | 6.8 | 3.1% | 113.6% | -2.7%
COc1ccc(-n2cc(CNC3CCN(C)CC3)c(-c3cccc(F)c3)n2)cc1 | 0.3% | -2.4 | 7.2 | 1.47µM* | 55.5% | -8.8%
SMILES | SARS PLP yeast | Shiga toxin inh | Cycloheximide cs | Pf growth 48h | Pf growth 96h | AMA1-RON2 inh
COc1ccccc1C(=O)NCC(=O)N/N=C/c1cn[nH]c1-c1ccccc1 | -6.8% | 8.5 | -2.3 | -29.3% | 76.3% | 36.6%
CC1CCC(C(C)C)C(=O)/C1=C/c1ccc(N)cc1 (stereo not drawn) | -9.7% | 91.7* | 34.8* | 52.0% | 83.7% | -0.1%
Cc1ccc(C(=O)Oc2ccc(/C=C3\C(=N)N4N=C(N5CCOCC5)SC4=NC3=O)cc2)cc1 | -0.3% | 59.3* | 26.1* | 39.2% | ? | 158.1%
Cc1ccc(NC(=S)NNC(=O)Nc2ccccc2)cc1 | -0.2% | 108.9* | 54.2* | 119.6% | 61.8% | 42.4%
COc1cccc(C2CC(c3cccs3)=NN2C(=O)CCC(=O)O)c1OC (stereo not drawn) | 0.2% | 19.4 | 11.3* | ? | -13.8% | -1.2%
N=C1/C(=C\c2ccc(OC(=O)c3ccccc3)cc2)C(=O)N=C2SC(N3CCOCC3)=NN12 | -0.9% | 11.3 | 15.2* | -24.9% | 19.5% | 152.9%
O/N=C/c1ccccc1OCc1ccccc1F | -26.2% | 37.8* | 25.8* | 30.8% | 154.8% | 0.3%
COc1ccc(/C=N/NC2=NCCCCC2)c(OC)c1 | 2.8% | 38.6 | 8.4 | 26.0% | 0.1% | 7.4%
COC(=O)c1ccc(OCC(O)CN2CCc3cc(OC)c(OC)cc3C2c2ccccc2)cc1 (stereo not drawn) | 1.2% | -4.7 | -1.5 | ? | 10.4µM* | ?
Cc1cc(Br)ccc1NC(=O)CN(C)Cc1cccs1 | 0.2% | 48.3* | 27.9 | ? | 3.3% | 4.5%
C[C@@H]1CCCCO[C@@H](CN(C)Cc2ccc(Cl)c(Cl)c2)[C@@H](C)CN([C@H](C)CO)C(=O)c2cc(NC(=O)CCC(F)(F)F)ccc2O1 | · | · | · | · | · | -5.1%
COc1ccc2cc1Oc1cc3c(cc1OC)CC[N+](C)(C)C3Cc1ccc(cc1)Oc1c(OC)c(OC)cc3c1C(C2)[N+](C)(C)CC3 (stereo not drawn) | · | · | · | 3.9% | -0.2% | ·
CC(C)OCCCN(CC(O)c1ccccc1)CC(O)c1ccccc1 (stereo not drawn) | -8.5% | 11.7 | 3.0 | 10.4µM* | ? | 7.1%
O=C(O)c1cccc(NC(=S)N/N=C/c2ccccc2OCc2cccc(Br)c2)c1 | -1.8% | 5.7 | 8.3 | -5.8% | ? | 17.6%
O=C(c1cc2cc(F)ccc2[nH]1)N1CCC2(CC1)OCCO2 | -13.3% | 50.5* | 30.5* | ? | ? | 5.1%
C=CC1=CCN(S(=O)C(C)(C)C)[C@H]1CCO (stereo partly drawn) | · | · | · | · | · | 6.0%
COc1ccccc1NC(=S)N(Cc1cccnc1)Cc1ccccc1Cl | -2.0% | 23.5 | 0.5 | ? | ? | -20.0%
Cc1ccc(/C=C/C(=O)O)cc1S(=O)(=O)Nc1ccccc1C(=O)O | 0.4% | -4.4 | 7.3 | -9.6% | 10.4µM* | 4.0%
COc1ccc(S(=O)(=O)NCCN2CCNC2=O)cc1OC | 0.7% | -5.5 | -3.7 | 11.9% | 19.2% | -8.2%
